{
  "source": "the supplement of paper PMC8728848",
  "binders": {"B1": {"name": "InvD YPIII (Yersinia pseudotuberculosis), B1JSC0 (protein)", "chain": "MIKYFSFFKKPEPIVGILPNRQSHHILPTHIRRVAWGTLLLQLFIPLSVSFSPAIAAMKASKADTMVSYSSTEPYVLGSGETVAMVAKKYGITVDELKKINIYRTFSRPFTALTTGDEIDIPRKASPFSVDNNKDNRLSVENTLAGHAVAGATALSNGDVAKSGERMVRSAASNEFNNSAQQWLSQFGTARVQLNINDDFHLDGSAADVLIPLYDNEKSILFTQLGARNKDSRNTVNMGAGVRTFQGNWMYGANTFFDNDLTGKNRRIGVGAEAWTDYLKLSANNYFGITDWHQSRDFIDYNERPANGYDLRAEAYLPSYPQLGGKAMYEKYRGDDVALFGKDNRQKNPHAITAGVNYTPIPLVTIGAEHRAGKGGQNDSNINFQLNYRLGETWQSHIDPSAVAASRTLAGSRYDLVERNNHIVLDYQKQNLVRLSLPDSLAGDPFSQLSVTAQVTATHGLERIDWQSAELMAAGGVLKQTSKNGLEITLPEYQMNRTGGNSYILNAIAYDTQGNASSQASMLITVNAQKINIANSTLVAVPINIEANNSDTSVVTLTLKDDNNIPVTGQDVTFLSPLGTLSAMTDSGNGVYTATLTAGTVSGTTAVSSNINGSALDMTPATVTLNGNSGELSITHSMLVAAPVNIEANGSDTSVVTLTLRDSNNNPVTGQTVTFAGTLGTLGAVTEGSSGVYTATLTAGIMVGTSSITASVNSTALGVTPATVTLNGDSGNLSTTNSTLVAAPVNIEANSSDTSVVTLTLRDNNNNPVTGQTVVFTSTLGTLGNVTEQASGVYTATLTAGTVSGVASLSVSVGGNALGVTPATVTLNGDSGNLSTTNSTLVAAPVNIEANSSDTSVVTLTLRDNNNNPVTGQTVNFAGTLGTLGTVSEGSSGVYTTTLTAGTVAGVASLSVNVGGNALGVTPATVTLNGNSGNLSATNSTLVAAPVNIEANSSDTSVVTLTLRDNNNNPVTGQTVAFTSTLGTLGNVTEQASGVYTATLTAGTVSGVASLSVSVNSNALGVTPATVTLNGDSGNLSTTNSTLVAAPVNIEANSSDTSVVTLTLRDNNNNPVTGQTVAFTSTLGTLGNVTEQASGLYTATLTAGTVSGVASLSVNVGGNALGVTPATVTLNGDSGNLSATNSTLVAAPVNIEANSSDTSVVTLTLRDNNNNPVTGQTVAFTSTLGTLGNVTEQASGLYTATLTAGTVSGVASLSVNVGGTALGVTPATVTLNGDSGNLSTTNSTLVAAPVNIEANSSDTSVVTLTLRDNNNNPVTGQTVAFTSTLGTLGNVTEQASGLYTATLTAGTVSGVASLSVSVNSTALGVTPATVTLNGDSGNLSTTNSTLVAAPVNIEANSSDTSVVTLTLRDNNNNPVTGQTVAFTSTLGTLGNVTEQASGVYTATLTAGTVAGVASLSVNVGGNALGVTPATVTLNGDSGNLSTTNSTLVAAPVNIEANSSDTSVVTLTLRDNNNNPVTGQTVAFTSTLGTLGNVTEQASGVYTATLTAGTVSGVASLSVSVGSSALGVTPATVTLNGDSGNLSTTNSTLVAAPVNIEANNSDTSVVTLTLRDNNNNPVTGQTVAFTSTLGTLGNVTEQASGVYTATLTAGTVSGVASLSVSVNSNALGVTPATVTLNGDSGNLSTTNSTLVAAPVNIEANSSDTSVVTLTLRDNNNNPVTGQTVVFTSTLGTLGNVTEQASGLYTATLTAGTVSGVASLSVSVGGNALGVTGNITLAPGALDAARSILAVNKPSINADDRIGSTITFTAQDAQGNAITGLDIAFMTDLENSQIMTLVDHNDGTYTANINGTQTGIANIAVQSSGATIAGLAATMVTITPGAWNTTQATPVMTVALPITTCQSSSGVYKRYYIGIVTHELYDNYGNEISGILTYNLGAGRYTTVTSQNSSVSGSNGLTRRSNSPVSHFILTSDAYTSQAACYAERIANVNVTITVTAITDDFKTSAVNKVFILGTGSN"}},
  "assay_in_all_cases": "glycan array binding signal (z-score within array); higher = stronger binding",
  "details_in_all_cases": "glycan notation: IUPAC condensed, linker removed",
  "key": {"[1]": {"molecular_target": "Gal(b1-4)GlcNAc(b1-3)Gal(b1-4)GlcNAc(b1-2)Man(a1-3)[Gal(b1-4)GlcNAc(b1-3)Gal(b1-4)GlcNAc(b1-2)Man(a1-6)]Man(b1-4)GlcNAc(b1-4)GlcNAc", "how_it_was_run": "(§1)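 The Consortium for Functional Glycomics database supplied 3228 glycan arrays, of which those lacking an available protein sequence were dropped. The binding signal, a within-array Z-score, was averaged across arrays of the same protein sequence and across linkers. Negative scores can be read as non-binding.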"}, "[2]": {"molecular_target": "Gal(b1-4)GlcNAc(b1-3)Gal(b1-4)GlcNAc(b1-2)Man(a1-3)[Gal(b1-4)GlcNAc(b1-3)Gal(b1-4)GlcNAc(b1-2)Man(a1-6)]Man(b1-4)GlcNAc(b1-4)[Fuc(a1-6)]GlcNAc", "how_it_was_run": "as §1"}, "[3]": {"molecular_target": "Gal(b1-4)GlcNAc(b1-3)Gal(b1-4)GlcNAc(b1-2)[Gal(b1-4)GlcNAc(b1-3)Gal(b1-4)GlcNAc(b1-6)]Man(a1-6)[Gal(b1-4)GlcNAc(b1-3)Gal(b1-4)GlcNAc(b1-2)Man(a1-3)]Man(b1-4)GlcNAc(b1-4)[Fuc(a1-6)]GlcNAc", "how_it_was_run": "as §1"}, "[4]": {"molecular_target": "Gal(b1-4)GlcNAc(b1-3)Gal(b1-4)GlcNAc(b1-3)Gal(b1-4)GlcNAc(b1-2)Man(a1-3)[Gal(b1-4)GlcNAc(b1-3)Gal(b1-4)GlcNAc(b1-3)Gal(b1-4)GlcNAc(b1-2)Man(a1-6)]Man(b1-4)GlcNAc(b1-4)GlcNAc", "how_it_was_run": "as §1"}, "[5]": {"molecular_target": "Gal(b1-4)GlcNAc(b1-3)Gal(b1-4)GlcNAc(b1-3)Gal(b1-4)GlcNAc(b1-2)[Gal(b1-4)GlcNAc(b1-3)Gal(b1-4)GlcNAc(b1-3)Gal(b1-4)GlcNAc(b1-6)]Man(a1-6)[Gal(b1-4)GlcNAc(b1-3)Gal(b1-4)GlcNAc(b1-3)Gal(b1-4)GlcNAc(b1-2)Man(a1-3)]Man(b1-4)GlcNAc(b1-4)[Fuc(a1-6)]GlcNAc", "how_it_was_run": "as §1"}, "[6]": {"molecular_target": "Gal(b1-4)GlcNAc(b1-3)Gal(b1-4)GlcNAc(b1-3)[Gal(b1-4)GlcNAc(b1-3)Gal(b1-4)GlcNAc(b1-6)]GalNAc", "how_it_was_run": "as §1"}, "[7]": {"molecular_target": "Gal(b1-4)GlcNAc(b1-3)Gal(b1-4)GlcNAc(b1-6)[Gal(b1-3)]GalNAc", "how_it_was_run": "as §1"}, "Gal6S(b1-4)GlcNAc6S": {"molecular_target": "Gal6S(b1-4)GlcNAc6S", "how_it_was_run": "as §1"}, "[8]": {"molecular_target": "GlcNAc(b1-2)Man(a1-3)[GlcNAc(b1-2)Man(a1-6)]Man(b1-4)GlcNAc(b1-4)[Fuc(a1-6)]GlcNAc", "how_it_was_run": "as §1"}, "[9]": {"molecular_target": "GlcNAc(b1-3)Gal(b1-4)GlcNAc(b1-2)Man(a1-3)[GlcNAc(b1-3)Gal(b1-4)GlcNAc(b1-2)Man(a1-6)]Man(b1-4)GlcNAc(b1-4)GlcNAc", "how_it_was_run": "as §1"}, "[10]": {"molecular_target": "GlcNAc(b1-3)Gal(b1-4)GlcNAc(b1-3)Gal(b1-4)GlcNAc(b1-2)Man(a1-3)[GlcNAc(b1-3)Gal(b1-4)GlcNAc(b1-3)Gal(b1-4)GlcNAc(b1-2)Man(a1-6)]Man(b1-4)GlcNAc(b1-4)GlcNAc", "how_it_was_run": "as §1"}, "[11]": {"molecular_target": "GlcNAc(b1-3)Gal(b1-4)GlcNAc(b1-3)Gal(b1-4)GlcNAc(b1-2)Man(a1-3)[GlcNAc(b1-3)Gal(b1-4)GlcNAc(b1-3)Gal(b1-4)GlcNAc(b1-2)Man(a1-6)]Man(b1-4)GlcNAc(b1-4)[Fuc(a1-6)]GlcNAc", "how_it_was_run": "as §1"}, "[12]": {"molecular_target": "GlcNAc(b1-3)Gal(b1-4)GlcNAc(b1-3)Gal(b1-4)GlcNAc(b1-2)[GlcNAc(b1-3)Gal(b1-4)GlcNAc(b1-3)Gal(b1-4)GlcNAc(b1-6)]Man(a1-6)[GlcNAc(b1-3)Gal(b1-4)GlcNAc(b1-3)Gal(b1-4)GlcNAc(b1-2)Man(a1-3)]Man(b1-4)GlcNAc(b1-4)[Fuc(a1-6)]GlcNAc", "how_it_was_run": "as §1"}, "[13]": {"molecular_target": "Man(a1-2)Man(a1-6)[Man(a1-3)]Man(a1-6)[Man(a1-2)Man(a1-2)Man(a1-3)]Man", "how_it_was_run": "as §1"}, "[14]": {"molecular_target": "Neu5Ac(a2-3)Gal(b1-3)GalNAc(b1-4)[Neu5Ac(a2-8)Neu5Ac(a2-3)]Gal(b1-4)Glc", "how_it_was_run": "as §1"}, "[15]": {"molecular_target": "Neu5Ac(a2-3)Gal(b1-3)GlcNAc6S", "how_it_was_run": "as §1"}, "[16]": {"molecular_target": "Neu5Ac(a2-3)Gal(b1-3)]Neu5Ac(a2-3)Gal(b1-4)]GlcNAc", "how_it_was_run": "as §1"}, "[17]": {"molecular_target": "Neu5Ac(a2-3)Gal(b1-4)GlcNAc(b1-6)[Gal(b1-3)]GalNAc", "how_it_was_run": "as §1"}, "[18]": {"molecular_target": "Neu5Ac(a2-6)GalNAc(b1-4)GlcNAc", "how_it_was_run": "as §1"}, "[19]": {"molecular_target": "Neu5Ac(b2-6)Gal(b1-4)GlcNAc", "how_it_was_run": "as §1"}, "Neu5Ac(b2-6)GalNAc": {"molecular_target": "Neu5Ac(b2-6)GalNAc", "how_it_was_run": "as §1"}, "[20]": {"molecular_target": "Neu5Gc(a2-3)Gal(b1-4)GlcNAc(b1-3)Gal(b1-4)GlcNAc(b1-2)Man(a1-3)[Neu5Gc(a2-3)Gal(b1-4)GlcNAc(b1-3)Gal(b1-4)GlcNAc(b1-2)Man(a1-6)]Man(b1-4)GlcNAc(b1-4)GlcNAc", "how_it_was_run": "as §1"}, "[21]": {"molecular_target": "Neu5Gc(a2-8)Neu5Gc(a2-3)Gal(b1-4)GlcNAc", "how_it_was_run": "as §1"}},
  "note": "The sample as a whole holds a higher share of the strongest signals than the screen did.",
  "data": [
    {"binder": "B1", "values": [
      {"measurement": "glycan array binding signal (z-score)", "setting": "[1]", "result": 10.1},
      {"measurement": "glycan array binding signal (z-score)", "setting": "[2]", "result": 2.01},
      {"measurement": "glycan array binding signal (z-score)", "setting": "[3]", "result": 1.88},
      {"measurement": "glycan array binding signal (z-score)", "setting": "[4]", "result": 1.59},
      {"measurement": "glycan array binding signal (z-score)", "setting": "[5]", "result": 1.62},
      {"measurement": "glycan array binding signal (z-score)", "setting": "[6]", "result": 1.71},
      {"measurement": "glycan array binding signal (z-score)", "setting": "[7]", "result": 1.51},
      {"measurement": "glycan array binding signal (z-score)", "setting": "Gal6S(b1-4)GlcNAc6S", "result": -0.131},
      {"measurement": "glycan array binding signal (z-score)", "setting": "[8]", "result": 0.422},
      {"measurement": "glycan array binding signal (z-score)", "setting": "[9]", "result": -0.006},
      {"measurement": "glycan array binding signal (z-score)", "setting": "[10]", "result": 5.11},
      {"measurement": "glycan array binding signal (z-score)", "setting": "[11]", "result": 2.68},
      {"measurement": "glycan array binding signal (z-score)", "setting": "[12]", "result": 4.27},
      {"measurement": "glycan array binding signal (z-score)", "setting": "[13]", "result": -0.216},
      {"measurement": "glycan array binding signal (z-score)", "setting": "[14]", "result": -0.165},
      {"measurement": "glycan array binding signal (z-score)", "setting": "[15]", "result": -0.22},
      {"measurement": "glycan array binding signal (z-score)", "setting": "[16]", "result": 0.034},
      {"measurement": "glycan array binding signal (z-score)", "setting": "[17]", "result": 0.162},
      {"measurement": "glycan array binding signal (z-score)", "setting": "[18]", "result": -0.312},
      {"measurement": "glycan array binding signal (z-score)", "setting": "[19]", "result": -0.095},
      {"measurement": "glycan array binding signal (z-score)", "setting": "Neu5Ac(b2-6)GalNAc", "result": 0.163},
      {"measurement": "glycan array binding signal (z-score)", "setting": "[20]", "result": 0.122},
      {"measurement": "glycan array binding signal (z-score)", "setting": "[21]", "result": -0.373}
    ]}
  ]
}
